Experiment [1] is described as follows: qHTS for Inhibitors of the Functional Ribonucleoprotein Complex (vRNP) of Lassa (LASV) Arenavirus: LASV Primary Screen - GLuc reporter signal (AID 1347082; calls by dose curve; tested in HEK293 reporter line; note: series mostly up to about 57 µM; nearly all actives have a fitted effect of over 60% in size). Background: qHTS replaces the single test concentration by a dilution series.
A short description of experiment [2]: qHTS for Inhibitors of the Functional Ribonucleoprotein Complex (vRNP) of Lassa (LASV) Arenavirus: Viability assay - alamar blue signal for LASV Primary Screen (AID 1347083; calls by dose curve; tested in HEK293 reporter line; note: series mostly up to about 57 µM; nearly all actives have a fitted effect of over 80% in size).
Experiment [3] in a line: qHTS for Inhibitors of the Functional Ribonucleoprotein Complex (vRNP) of Lymphocytic Choriomeningitis Arenaviruses (LCMV): Viability assay - alamar blue signal for LCMV Primary Screen (AID 1347085; calls by dose curve; tested in HEK293 reporter line; note: nearly all actives have a fitted effect of over 80% in size; note: potency is the fitted concentration of half-maximal effect).
Experiment [4] addresses Nucleoprotein (Lymphocytic choriomeningitis virus (strain Armstrong)) (UniProt P09992). As to the kind of experiment: qHTS for Inhibitors of the Functional Ribonucleoprotein Complex (vRNP) of Lymphocytic Choriomeningitis Arenaviruses (LCMV): LCMV Primary Screen - GLuc reporter signal (AID 1347086). Note: series mostly up to about 57 µM; nearly all actives have a fitted effect of over 70% in size.

Our source for the Potency values is PubChem BioAssay (NCATS).

Results filed as inconclusive are left out. Activity calls are given as the source filed them. Unless noted, calls come from the whole dose curve.

Sequence of Nucleoprotein (Lymphocytic choriomeningitis virus (strain Armstrong)) (P09992 whole entry, looked up): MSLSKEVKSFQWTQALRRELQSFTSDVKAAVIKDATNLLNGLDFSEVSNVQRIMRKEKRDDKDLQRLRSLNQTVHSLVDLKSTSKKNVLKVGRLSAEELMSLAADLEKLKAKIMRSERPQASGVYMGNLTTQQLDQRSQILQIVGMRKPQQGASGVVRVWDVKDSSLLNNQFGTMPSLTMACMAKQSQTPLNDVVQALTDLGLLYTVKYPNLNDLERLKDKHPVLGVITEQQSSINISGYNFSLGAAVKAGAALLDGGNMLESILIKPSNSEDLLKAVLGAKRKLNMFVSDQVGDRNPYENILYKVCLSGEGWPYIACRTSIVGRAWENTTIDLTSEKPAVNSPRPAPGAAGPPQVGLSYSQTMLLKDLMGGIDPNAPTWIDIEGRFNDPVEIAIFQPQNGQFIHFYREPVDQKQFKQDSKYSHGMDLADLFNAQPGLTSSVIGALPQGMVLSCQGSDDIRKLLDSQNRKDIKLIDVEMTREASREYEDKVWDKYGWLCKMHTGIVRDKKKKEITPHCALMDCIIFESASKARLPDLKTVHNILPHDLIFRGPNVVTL

Regarding `COc1cc(OC)c2c(=O)cc(-c3ccccc3)oc2c1`, the Potency entry in experiment [1], in experiment [2] and in experiment [3] was “inactive” each time.
Take `CC(C)(O)CC(=O)NCCn1ccc2ncnc(Nc3ccc(Oc4cccc(C(F)(F)F)c4)c(Cl)c3)c21`: the Potency result in experiment [1] and in experiment [2] was “inactive” in each case. In addition, the Potency in experiment [3] is 769 nM (active).
Turning to `CCC1(CC)C(=O)NC(=O)N(c2ccccc2)C1=O`, the Potency result in experiment [1], in experiment [2], in experiment [3] and in experiment [4] was “inactive” throughout.
`CCc1cc(C(C)=NOCc2ccc(C3CCCCC3)c(C(F)(F)F)c2)ccc1CN1CC(C(=O)O)C1`: the Potency entry in experiment [1], in experiment [2], in experiment [3] and in experiment [4] was “inactive” each time.
`CC/C=C\CCOC(=O)CC`: the Potency entry in experiment [1], in experiment [2], in experiment [3] and in experiment [4] was “inactive” in each case.
As for `COc1ccc(-c2coc3cc(O)cc(O)c3c2=O)cc1OC`, the Potency entry in experiment [1], in experiment [2], in experiment [3] and in experiment [4] was “inactive” each time.
In the case of `COc1cc2cc(Oc3ccc4ccc(=O)oc4c3)c(=O)oc2cc1OC1OC(COC(=O)CC(C)(O)CC(=O)O)C(O)C(O)C1O` (stereo not drawn), the Potency result in experiment [1], in experiment [2], in experiment [3] and in experiment [4] was “inactive” throughout.
On to `Cc1cc(=O)oc2cc3c(cc12)OCO3`, for which the Potency result in experiment [1], in experiment [2], in experiment [3] and in experiment [4] was “inactive” each time.
As to `NC[C@@H]1O[C@@H](O[C@H]2[C@@H](O)[C@H](O[C@@H]3[C@@H](O)[C@@H](N)C[C@H](N)[C@H]3O[C@H]3O[C@H](CN)[C@@H](O)[C@@H](O)[C@H]3N)O[C@H]2CO)[C@H](N)[C@@H](O)[C@@H]1O`, the Potency result in experiment [1], in experiment [2], in experiment [3] and in experiment [4] was “inactive” throughout.
`NCc1ccccc1`: the Potency result in experiment [1], in experiment [2], in experiment [3] and in experiment [4] was “inactive” each time.
`O=C(Nc1ncc(SCCN2CCCC2)s1)[C@]1(c2ccc(S(=O)(=O)C3CC3)cc2)C[C@@H]1C1CCCCC1`: the Potency result in experiment [1], in experiment [2], in experiment [3] and in experiment [4] was “inactive” throughout.
`COc1cc(OC)c2ccc(=O)oc2c1`: the Potency entry in experiment [1], in experiment [2], in experiment [3] and in experiment [4] was “inactive” in each case.
Turning to `O=c1ccn([C@H]2C[C@H](O)[C@@H](CO)O2)c(=O)[nH]1`, the Potency result in experiment [1], in experiment [2], in experiment [3] and in experiment [4] was “inactive” throughout.
Turning to `COc1cc2oc(=O)ccc2cc1O`, the Potency entry in experiment [1], in experiment [2], in experiment [3] and in experiment [4] was “inactive” in each case.
`CCCC/C=C/C=C\C=O`: the Potency result in experiment [1], in experiment [2], in experiment [3] and in experiment [4] was “inactive” in each case.
As for `COc1cc2c(c(OC)c1OC)-c1c(cc3c(c1OC)OCO3)CC(C)C(C)C2` (stereo not drawn), the Potency result in experiment [1], in experiment [2], in experiment [3] and in experiment [4] was “inactive” each time.
In the case of `O=C1NC(=O)C(Cc2ccc(O)cc2)N1` (stereo not drawn), the Potency entry in experiment [1], in experiment [2], in experiment [3] and in experiment [4] was “inactive” throughout.
On to `CC(C)(O[C@@H]1O[C@H](CO)[C@@H](O)[C@H](O)[C@H]1O)[C@@H]1CC=C(C(=O)O)CC1`, for which the Potency result in experiment [1], in experiment [2], in experiment [3] and in experiment [4] was “inactive” in each case.
Consider `COc1cc2ccc(=O)oc2cc1O`, for which the Potency entry in experiment [1], in experiment [2], in experiment [3] and in experiment [4] was “inactive” each time.
For `CCN1C[C@@]2(COC)CCC(OC)[C@]34C5C[C@]6(O)[C@@H](OC)C[C@](OC(C)=O)(C([C@H](OC)C23)[C@H]14)C5[C@H]6OC(=O)c1ccc(OC)cc1` (stereo partly drawn), the Potency entry in experiment [1], in experiment [2], in experiment [3] and in experiment [4] was “inactive” in each case.
`Nc1ccn([C@@H]2O[C@H](CO)[C@@H](OP(=O)(O)O)[C@H]2O)c(=O)n1`: the Potency entry in experiment [1], in experiment [2], in experiment [3] and in experiment [4] was “inactive” in each case.
On to `Cc1ccc2ccccc2n1`, for which the Potency result in experiment [1], in experiment [2], in experiment [3] and in experiment [4] was “inactive” in each case.
Regarding `c1cnc2c(-c3nccc4c3[nH]c3ccccc34)cccc2c1`, the Potency result in experiment [1], in experiment [2], in experiment [3] and in experiment [4] was “inactive” each time.
On to `Cc1cc(O)c2c(c1)C(O)(C1OC(CO)C(O)C(O)C1O)c1cccc(O)c1C2=O` (stereo not drawn), for which the Potency entry in experiment [1], in experiment [2], in experiment [3] and in experiment [4] was “inactive” throughout.
As to `COc1ccc([C@@]23Oc4cc(OC)cc(OC)c4[C@]2(O)[C@H](O)[C@H](C(=O)N(C)C)[C@H]3c2ccccc2)cc1`, the Potency entry in experiment [1], in experiment [2], in experiment [3] and in experiment [4] was “inactive” each time.
